Laboratory results reported in the supplement of paper PMC10849652.
Targets with a hit are over-represented here; the source holds about 7,900 in all. About 0.6% of all pairs of compound and target were hits.

Tests used:
Assay in all cases: log2 fold change, soluble protein after heating vs DMSO (PISA); higher = thermal stabilisation; K562 cells, 10 uM, 30 min; active = over 0.2 and 3.5 SD of the protein, either way, in both replicates (recomputed)
[1] = compound: C1=CC=C(C=C1)[C@H](COC2=CC3=C(C=C2)NC(=O)N3)NC(=O)C4=CC=CN(C4=O)CC5=CC(=C(C=C5)F)F
How it was run: (§1)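 Aliquots of K562 cells (2×10^6 cells/mL) treated with 10 μM compound for 30 min were heated for 3 min over 48°C-58°C. After pooling and extraction in PBS with 0.5% NP-40 at 4°C, soluble protein from a 21,000xg, 90 min spin was quantified by TMTpro 16plex LC-MS/MS with channel sums equalised. Thermal stability is expressed against control samples, from duplicates, as a log2 fold change.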

[2] = compound: CC1=C(SC2=C1C(=N[C@H](C3=NN=C(N32)C)CC(=O)N)C4=CC=C(C=C4)Cl)C
How it was run: as §1

[3] = compound: CC1=C2C(=CC=C1)N=C(N(C2=O)C3=CC=CC=C3C)CN4C=NC5=C(N=CN=C54)N
How it was run: as §1

[4] = compound: Cc1sc2c(c1C)C(c1ccc(Cl)cc1)=N[C@@H](CC(=O)OC(C)(C)C)c1nnc(C)n1-2
How it was run: as §1

[5] = compound: c1ccc([C@@H]2C[C@H]2NC2CCNCC2)cc1
How it was run: as §1

Measured: log2 fold change

STK11IP (UniProt Q8N1F8)
inactive: [1] 0.035 | [2] 0.026 | [3] -0.02 | [4] 0.05 | [5] -0.048

TGFBI (UniProt Q15582)
inactive: [1] -0.115 | [2] -0.024 | [3] 0.019 | [4] -0.048 | [5] -0.08

SPPL2B (UniProt Q8TCT7)
inactive: [1] 0.039 | [2] 0.132 | [3] 0.049 | [4] 0.024 | [5] -0.022

SLC30A7 (UniProt Q8NEW0)
UniProt Q8NEW0, sequence (Q8NEW0 whole entry, looked up): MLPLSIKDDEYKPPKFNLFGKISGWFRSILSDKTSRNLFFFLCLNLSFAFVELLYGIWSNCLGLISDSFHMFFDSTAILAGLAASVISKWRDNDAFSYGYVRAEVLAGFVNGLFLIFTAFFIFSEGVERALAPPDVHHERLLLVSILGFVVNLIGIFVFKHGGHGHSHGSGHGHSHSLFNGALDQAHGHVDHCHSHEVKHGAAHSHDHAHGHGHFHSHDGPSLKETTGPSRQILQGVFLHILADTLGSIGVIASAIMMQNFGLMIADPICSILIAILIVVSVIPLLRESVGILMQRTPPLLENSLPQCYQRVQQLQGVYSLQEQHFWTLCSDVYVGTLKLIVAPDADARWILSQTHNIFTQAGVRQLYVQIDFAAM
inactive: [1] -0.033 | [2] 0.052 | [3] -0.049 | [4] 0.039 | [5] -0.011

TBCD (UniProt Q9BTW9)
inactive: [1] -0.028 | [2] 0.03 | [3] 0.101 | [4] -0.004 | [5] -0.03

SUPT16H (UniProt Q9Y5B9)
inactive: [1] -0.238 | [2] 0.023 | [3] 0.279 | [4] -0.106 | [5] -0.006

TIPRL (UniProt O75663)
inactive: [1] -0.078 | [2] 0.07 | [3] 0.083 | [4] 0.001 | [5] -0.007

TGFBR1 isoform 2 (UniProt P36897)
UniProt P36897, sequence (P36897 whole entry, looked up): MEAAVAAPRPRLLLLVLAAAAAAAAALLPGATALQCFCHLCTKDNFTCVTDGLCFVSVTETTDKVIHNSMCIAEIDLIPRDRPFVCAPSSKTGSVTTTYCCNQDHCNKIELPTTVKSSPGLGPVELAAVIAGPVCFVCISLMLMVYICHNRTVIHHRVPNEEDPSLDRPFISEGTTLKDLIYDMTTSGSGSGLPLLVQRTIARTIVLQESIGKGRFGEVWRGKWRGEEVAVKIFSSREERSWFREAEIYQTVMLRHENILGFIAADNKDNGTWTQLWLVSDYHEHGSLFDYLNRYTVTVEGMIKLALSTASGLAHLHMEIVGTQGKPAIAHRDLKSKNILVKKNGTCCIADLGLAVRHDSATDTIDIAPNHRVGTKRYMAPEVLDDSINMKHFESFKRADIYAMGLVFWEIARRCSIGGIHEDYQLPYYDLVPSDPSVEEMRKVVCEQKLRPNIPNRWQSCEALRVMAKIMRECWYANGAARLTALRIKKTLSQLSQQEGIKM
inactive: [1] -0.001 | [2] 0.029 | [3] -0.047 | [4] -0.029 | [5] 0.026

SMCHD1 (UniProt A6NHR9)
inactive: [1] 0.129 | [2] 0.141 | [3] 0.063 | [4] 0.01 | [5] 0.036

SLC27A4 (UniProt Q6P1M0)
inactive: [1] -0.018 | [2] 0.095 | [3] 0.037 | [4] -0.027 | [5] -0.019

SUCLA2 (UniProt Q9P2R7)
inactive: [1] -0.029 | [2] 0.07 | [3] 0.113 | [4] -0.017 | [5] -0.044

SLC6A6 (UniProt P31641)
inactive: [1] -0.002 | [2] 0.065 | [3] 0.039 | [4] 0.018 | [5] 0.035

SLC35F6 (UniProt Q8N357)
inactive: [1] -0.034 | [2] -0.045 | [3] 0.064 | [4] -0.057 | [5] 0.067

TIMM10 (UniProt P62072)
inactive: [1] -0.013 | [2] -0.043 | [3] 0.042 | [4] -0.033 | [5] 0.022

SNX6 (UniProt Q9UNH7)
inactive: [1] -0.037 | [2] 0.039 | [3] 0.053 | [4] 0.012 | [5] -0.11

SMAP (UniProt O00193)
inactive: [1] -0.082 | [2] 0.011 | [3] 0.03 | [4] -0.039 | [5] 0.003

SNRPB2 (UniProt P08579)
UniProt P08579, sequence (P08579 whole entry, looked up): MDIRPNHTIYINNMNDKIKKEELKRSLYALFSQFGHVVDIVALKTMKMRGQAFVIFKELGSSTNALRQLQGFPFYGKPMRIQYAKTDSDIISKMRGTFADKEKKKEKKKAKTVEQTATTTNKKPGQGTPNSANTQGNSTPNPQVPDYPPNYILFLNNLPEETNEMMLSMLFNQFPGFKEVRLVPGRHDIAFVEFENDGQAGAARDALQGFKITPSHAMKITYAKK
inactive: [1] 0.083 | [2] 0.002 | [3] -0.044 | [4] 0.07 | [5] 0.02

STEAP3 isoform 2 (UniProt Q658P3)
inactive: [1] -0.011 | [2] 0 | [3] 0.022 | [4] -0.034 | [5] -0.04

SSX2 (UniProt Q16385)
UniProt Q16385, sequence (Q16385 whole entry, looked up): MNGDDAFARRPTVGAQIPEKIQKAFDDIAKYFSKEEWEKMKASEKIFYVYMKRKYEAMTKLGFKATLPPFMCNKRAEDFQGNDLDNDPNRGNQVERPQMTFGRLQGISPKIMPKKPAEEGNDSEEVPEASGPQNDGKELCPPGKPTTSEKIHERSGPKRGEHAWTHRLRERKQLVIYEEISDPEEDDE
inactive: [1] 0.008 | [2] -0.024 | [3] 0.038 | [4] -0.021 | [5] 0.023

SPR (UniProt P35270)
UniProt P35270, sequence (P35270 whole entry, looked up): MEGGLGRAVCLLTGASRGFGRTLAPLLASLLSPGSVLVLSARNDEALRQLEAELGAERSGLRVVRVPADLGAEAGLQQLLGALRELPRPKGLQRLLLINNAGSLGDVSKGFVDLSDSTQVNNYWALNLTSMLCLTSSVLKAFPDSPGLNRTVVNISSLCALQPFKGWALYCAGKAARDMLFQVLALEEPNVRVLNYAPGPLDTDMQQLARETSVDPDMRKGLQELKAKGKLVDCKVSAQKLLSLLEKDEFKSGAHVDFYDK
inactive: [1] 0.026 | [2] 0.04 | [3] 0.031 | [4] -0.058 | [5] -0.105

TLK2 isoform 2 (UniProt Q86UE8)
inactive: [1] 0.006 | [2] 0.021 | [3] 0.041 | [4] -0.007 | [5] 0.051

TEX264 (UniProt Q9Y6I9)
inactive: [1] -0.024 | [2] 0.03 | [3] -0.072 | [4] -0.084 | [5] -0.02

TMBIM1 (UniProt Q969X1)
inactive: [1] 0.024 | [2] 0.206 | [3] 0.242 | [4] -0.005 | [5] 0.193

SSR3 isoform 2 (UniProt Q9UNL2)
inactive: [1] 0.016 | [2] -0.087 | [3] -0.107 | [4] -0.078 | [5] -0.168

SNX3 (UniProt O60493)
inactive: [1] -0.057 | [2] 0 | [3] 0.105 | [4] -0.006 | [5] -0.064

SOX5 (UniProt P35711)
inactive: [1] -0.033 | [2] 0.005 | [3] -0.058 | [4] -0.018 | [5] -0.022

SLC25A42 (UniProt Q86VD7)
inactive: [1] 0.073 | [2] 0.051 | [3] -0.019 | [4] -0.005 | [5] 0.003

SLC29A3 (UniProt Q9BZD2)
UniProt Q9BZD2, sequence (Q9BZD2 whole entry, looked up): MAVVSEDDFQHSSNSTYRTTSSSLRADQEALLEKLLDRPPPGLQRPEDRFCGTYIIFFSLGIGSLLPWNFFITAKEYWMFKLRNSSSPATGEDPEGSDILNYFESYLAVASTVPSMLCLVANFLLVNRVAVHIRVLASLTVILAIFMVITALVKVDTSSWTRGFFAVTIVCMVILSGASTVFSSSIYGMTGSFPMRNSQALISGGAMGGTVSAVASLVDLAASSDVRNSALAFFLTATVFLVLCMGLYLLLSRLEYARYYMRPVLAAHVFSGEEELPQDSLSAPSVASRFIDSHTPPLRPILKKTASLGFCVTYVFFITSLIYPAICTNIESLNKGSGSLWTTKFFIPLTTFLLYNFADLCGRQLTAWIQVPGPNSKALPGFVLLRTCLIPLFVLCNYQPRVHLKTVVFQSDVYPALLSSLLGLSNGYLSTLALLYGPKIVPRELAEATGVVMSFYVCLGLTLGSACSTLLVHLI
inactive: [1] 0.036 | [2] 0.033 | [3] 0.044 | [4] -0.352 | [5] 0.139

SPART (UniProt Q8N0X7)
UniProt Q8N0X7, sequence (Q8N0X7 whole entry, looked up): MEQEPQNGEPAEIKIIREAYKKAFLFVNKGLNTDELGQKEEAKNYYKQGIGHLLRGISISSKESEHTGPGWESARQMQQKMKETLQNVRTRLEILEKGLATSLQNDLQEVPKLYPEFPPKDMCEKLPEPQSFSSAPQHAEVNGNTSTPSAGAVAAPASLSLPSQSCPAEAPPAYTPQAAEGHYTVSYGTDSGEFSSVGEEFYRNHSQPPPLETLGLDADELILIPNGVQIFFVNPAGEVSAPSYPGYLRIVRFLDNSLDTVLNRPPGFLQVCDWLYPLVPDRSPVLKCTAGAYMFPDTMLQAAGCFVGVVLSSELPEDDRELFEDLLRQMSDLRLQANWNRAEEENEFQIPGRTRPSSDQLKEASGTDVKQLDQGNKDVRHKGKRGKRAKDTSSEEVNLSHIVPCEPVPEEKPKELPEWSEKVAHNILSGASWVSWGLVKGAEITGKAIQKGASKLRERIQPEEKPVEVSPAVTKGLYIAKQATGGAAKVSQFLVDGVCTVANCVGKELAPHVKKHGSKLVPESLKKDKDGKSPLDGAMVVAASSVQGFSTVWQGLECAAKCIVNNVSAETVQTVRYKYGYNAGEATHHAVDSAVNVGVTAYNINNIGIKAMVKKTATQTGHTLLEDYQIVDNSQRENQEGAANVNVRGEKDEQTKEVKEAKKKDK
inactive: [1] -0.028 | [2] 0.043 | [3] 0.065 | [4] 0.018 | [5] -0.002

SP100 isoform 4 (UniProt P23497)
inactive: [1] -0.006 | [2] -0.015 | [3] -0.047 | [4] 0 | [5] 0.024

TERF2IP (UniProt Q9NYB0)
inactive: [1] 0.003 | [2] 0.01 | [3] 0.004 | [4] -0.01 | [5] 0.066

SNX15 (UniProt Q9NRS6)
inactive: [1] 0.065 | [2] -0.032 | [3] 0.141 | [4] 0.279 | [5] -0.081

SLC25A4 (UniProt P12235)
UniProt P12235, sequence (P12235 whole entry, looked up): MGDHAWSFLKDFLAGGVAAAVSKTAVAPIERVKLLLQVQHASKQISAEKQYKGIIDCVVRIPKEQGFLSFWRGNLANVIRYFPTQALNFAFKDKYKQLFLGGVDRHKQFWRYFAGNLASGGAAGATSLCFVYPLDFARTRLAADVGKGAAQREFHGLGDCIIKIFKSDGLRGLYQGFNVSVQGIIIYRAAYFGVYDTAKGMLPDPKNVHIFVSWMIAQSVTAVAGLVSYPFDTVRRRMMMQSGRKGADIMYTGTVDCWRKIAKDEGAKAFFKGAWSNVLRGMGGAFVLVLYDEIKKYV
inactive: [1] -0.001 | [2] -0.034 | [3] 0.062 | [4] -0.049 | [5] 0.05

TBC1D24 (UniProt Q9ULP9)
inactive: [1] -0.108 | [2] 0.152 | [3] 0.02 | [4] -0.029 | [5] -0.061

SPAG9 isoform 4 (UniProt O60271)
inactive: [1] 0.15 | [2] 0.006 | [3] -0.048 | [4] 0.028 | [5] 0.025

TECR (UniProt Q9NZ01)
inactive: [1] -0.015 | [2] 0.049 | [3] 0.033 | [4] -0.046 | [5] 0

SRSF4 (UniProt Q08170)
inactive: [1] 0.09 | [2] -0.166 | [3] -0.124 | [4] 0.073 | [5] 0.096

TCOF1 isoform 6 (UniProt Q13428)
inactive: [1] 0.209 | [2] 0.151 | [3] -0.251 | [4] 0.271 | [5] 0.029

STK26 (UniProt Q9P289)
inactive: [1] -0.077 | [2] -0.029 | [3] -0.006 | [4] 0.004 | [5] 0.026

TENT5C (UniProt Q5VWP2)
inactive: [1] 0.017 | [2] 0.25 | [3] 0.122 | [4] 0.116 | [5] -0.35

SQSTM1 (UniProt Q13501)
UniProt Q13501, sequence (Q13501 whole entry, looked up): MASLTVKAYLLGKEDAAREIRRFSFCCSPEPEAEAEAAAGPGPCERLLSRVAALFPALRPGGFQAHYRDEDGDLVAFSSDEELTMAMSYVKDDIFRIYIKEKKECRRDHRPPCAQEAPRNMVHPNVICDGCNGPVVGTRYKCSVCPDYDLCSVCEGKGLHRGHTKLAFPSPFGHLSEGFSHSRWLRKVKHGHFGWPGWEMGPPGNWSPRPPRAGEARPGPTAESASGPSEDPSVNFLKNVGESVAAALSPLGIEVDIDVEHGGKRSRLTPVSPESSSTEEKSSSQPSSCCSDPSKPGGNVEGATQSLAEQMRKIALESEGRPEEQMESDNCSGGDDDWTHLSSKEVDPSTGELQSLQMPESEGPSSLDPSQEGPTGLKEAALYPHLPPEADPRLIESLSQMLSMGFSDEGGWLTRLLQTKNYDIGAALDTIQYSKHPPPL
inactive: [1] 0 | [2] 0.097 | [3] -0.128 | [4] 0.096 | [5] 0.012

TIMM13 (UniProt Q9Y5L4)
inactive: [1] -0.049 | [2] 0.049 | [3] 0.012 | [4] -0.035 | [5] 0.013

SLC38A7 (UniProt Q9NVC3)
inactive: [1] 0.021 | [2] -0.031 | [3] -0.004 | [4] -0.035 | [5] 0.117

SSR4 (UniProt P51571)
inactive: [1] 0.045 | [2] 0.046 | [3] 0.002 | [4] -0.048 | [5] -0.018

STARD3 (UniProt Q14849)
inactive: [1] 0.011 | [2] -0.036 | [3] 0.14 | [4] 0.066 | [5] -0.153

SNX12 isoform 1 (UniProt Q9UMY4)
inactive: [1] 0.016 | [2] -0.009 | [3] 0.095 | [4] 0.026 | [5] 0.02

SRC isoform 2 (UniProt P12931)
UniProt P12931, sequence (P12931 whole entry, looked up): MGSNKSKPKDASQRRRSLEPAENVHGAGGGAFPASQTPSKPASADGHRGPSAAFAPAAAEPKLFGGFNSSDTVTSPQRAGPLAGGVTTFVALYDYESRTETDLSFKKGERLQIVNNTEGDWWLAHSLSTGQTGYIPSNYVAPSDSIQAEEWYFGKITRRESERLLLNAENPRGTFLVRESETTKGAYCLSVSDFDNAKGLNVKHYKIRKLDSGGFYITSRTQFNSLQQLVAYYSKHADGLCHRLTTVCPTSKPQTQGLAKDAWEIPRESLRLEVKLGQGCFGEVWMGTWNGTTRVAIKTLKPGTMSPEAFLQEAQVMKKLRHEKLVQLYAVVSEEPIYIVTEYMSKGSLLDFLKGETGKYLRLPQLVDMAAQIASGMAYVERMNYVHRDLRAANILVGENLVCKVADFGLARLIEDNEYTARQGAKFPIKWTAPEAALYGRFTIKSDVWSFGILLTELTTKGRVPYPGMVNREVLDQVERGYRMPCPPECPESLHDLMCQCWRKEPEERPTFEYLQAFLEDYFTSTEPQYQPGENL
inactive: [1] 0.016 | [2] 0.181 | [3] 0.125 | [4] 0.042 | [5] 0.003

SPTBN1 (UniProt Q01082)
inactive: [1] -0.002 | [2] -0.033 | [3] 0.078 | [4] 0.027 | [5] 0.013

SUPT5H (UniProt O00267)
inactive: [1] -0.05 | [2] 0.109 | [3] 0.106 | [4] 0.001 | [5] -0.051

STARD3NL (UniProt O95772)
inactive: [1] 0.027 | [2] 0.025 | [3] 0.142 | [4] 0 | [5] 0.039

SNX9 (UniProt Q9Y5X1)
UniProt Q9Y5X1, sequence (Q9Y5X1 whole entry, looked up): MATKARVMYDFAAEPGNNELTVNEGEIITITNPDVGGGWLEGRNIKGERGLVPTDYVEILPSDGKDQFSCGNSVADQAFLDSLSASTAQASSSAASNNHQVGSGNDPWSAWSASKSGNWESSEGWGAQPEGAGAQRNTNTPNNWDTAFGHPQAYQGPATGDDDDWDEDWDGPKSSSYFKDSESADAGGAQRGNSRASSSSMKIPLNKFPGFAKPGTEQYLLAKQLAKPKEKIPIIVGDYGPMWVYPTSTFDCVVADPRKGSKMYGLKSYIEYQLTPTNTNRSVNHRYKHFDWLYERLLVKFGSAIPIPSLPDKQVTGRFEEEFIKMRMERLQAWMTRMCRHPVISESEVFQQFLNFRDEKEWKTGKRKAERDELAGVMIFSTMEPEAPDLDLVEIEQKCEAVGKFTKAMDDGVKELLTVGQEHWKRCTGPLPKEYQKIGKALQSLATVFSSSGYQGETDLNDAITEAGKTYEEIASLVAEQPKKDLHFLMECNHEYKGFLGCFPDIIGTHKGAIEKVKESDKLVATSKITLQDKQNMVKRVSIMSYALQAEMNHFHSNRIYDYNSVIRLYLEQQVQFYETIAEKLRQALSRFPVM
inactive: [1] -0.051 | [2] 0.019 | [3] 0.048 | [4] 0.002 | [5] 0.017

SRI (UniProt P30626)
inactive: [1] -0.034 | [2] 0.111 | [3] 0.043 | [4] -0.093 | [5] -0.064

SLC7A6OS (UniProt Q96CW6)
UniProt Q96CW6, sequence (Q96CW6 whole entry, looked up): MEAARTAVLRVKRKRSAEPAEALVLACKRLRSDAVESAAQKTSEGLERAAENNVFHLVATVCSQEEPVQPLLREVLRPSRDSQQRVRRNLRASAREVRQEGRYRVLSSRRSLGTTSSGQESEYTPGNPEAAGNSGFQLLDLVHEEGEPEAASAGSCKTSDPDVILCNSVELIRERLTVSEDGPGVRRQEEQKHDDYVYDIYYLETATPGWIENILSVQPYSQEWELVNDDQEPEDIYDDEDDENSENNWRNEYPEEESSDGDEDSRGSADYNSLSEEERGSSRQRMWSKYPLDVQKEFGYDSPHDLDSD
inactive: [1] -0.026 | [2] -0.043 | [3] 0.03 | [4] 0.012 | [5] 0.032
